Assay results: PubChem BioAssay (NCATS)
Results filed as inconclusive are left out. Calls of active or inactive are those of the source. Calls follow the shape of the dose curve; as a rule, active = well fitted cell-killing curve with a large enough effect; inconclusive = small, poorly fitted or top-dose-only effect, or effect the other way; inactive = no such curve, though single readings can be large or run the other way.

Key:
[1] = Quantitative High-Throughput drug screen in 47 multiple myeloma cell lines against the NCATS MIPE library collection: SKMM1_PLB cell viability assay (AID 1919863); conditions: SKMM1 myeloma viability, CellTiter-Glo ATP, 48 h; viability: hits give low values; also: nearly all actives have a fitted effect of over 35% in size; also: potency is read from the fitted curve at half-maximal effect
Procedure, shortened: (§1)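 Inhibition of viability over 48 h was scored by ATP content (CellTiter-Glo) in 500-cell wells. Zero and full viability were defined by media-only and DMSO-only wells.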

[2] = Quantitative High-Throughput drug screen in 47 multiple myeloma cell lines against the NCATS MIPE library collection: U266_ATCC cell viability assay (AID 1919864); conditions: U266 myeloma viability, CellTiter-Glo ATP luminescence, 48 h; series mostly up to 45.8 µM;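 also: 0% = media-only wells without cells and 100% = DMSO-only wells; nearly all actives have a fitted effect of over 35% in size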
Procedure, shortened: as §1

[3] = Quantitative High-Throughput drug screen in 47 multiple myeloma cell lines against the NCATS MIPE library collection: XG6_PLB cell viability assay (AID 1919865); conditions: XG6 myeloma viability, CellTiter-Glo ATP luminescence, 48 h; series mostly up to 45.8 µM; also: nearly all actives have a fitted effect of over 40% in size; also: potency is read from the fitted curve at half-maximal effect
Procedure, shortened: as §1

[4] = Quantitative High-Throughput drug screen in 47 multiple myeloma cell lines against the NCATS MIPE library collection: VP6_DJ cell viability assay (AID 1919867); conditions: ATP luminescence, 48 h; series mostly up to 45.8 µM; also: nearly all actives have a fitted effect of over 40% in size; also: potency is read from the fitted curve at half-maximal effect
Procedure, shortened: as §1

[5] = Quantitative High-Throughput drug screen in 47 multiple myeloma cell lines against the NCATS MIPE library collection: PE2_PLB cell viability assay (AID 1919869); conditions: PE2_PLB myeloma cells viability, ATP luminescence, 48 h; series mostly up to 45.8 µM; also: nearly all actives have a fitted effect of over 35% in size; also: potency is read from the fitted curve at half-maximal effect
Procedure, shortened: as §1

[6] = Quantitative High-Throughput drug screen in 47 multiple myeloma cell lines against the NCATS MIPE library collection: XG1_PLB cell viability assay (AID 1919866); conditions: CellTiter-Glo ATP, 48 h; series mostly up to 45.8 µM; also: nearly all actives have a fitted effect of over 35% in size; also: potency is read from the fitted curve at half-maximal effect
Procedure, shortened: as §1

[7] = Quantitative High-Throughput drug screen in 47 multiple myeloma cell lines against the NCATS MIPE library collection: UTMC2_PLB cell viability assay (AID 1919868); conditions: CellTiter-Glo ATP luminescence, 48 h; series mostly up to 45.8 µM; also: nearly all actives have a fitted effect of over 55% in size; also: potency is read from the fitted curve at half-maximal effect
Procedure, shortened: as §1

[8] = Quantitative High-Throughput drug screen in 47 multiple myeloma cell lines against the NCATS MIPE library collection: RPMI8226_ATCC cell viability assay (AID 1919871); conditions: RPMI8226 myeloma viability, CellTiter-Glo ATP luminescence, 48 h; series mostly up to 45.8 µM; also: nearly all actives have a fitted effect of over 30% in size; also: potency is read from the fitted curve at half-maximal effect
Procedure, shortened: as §1

[9] = Quantitative High-Throughput drug screen in 47 multiple myeloma cell lines against the NCATS MIPE library collection: PCM6_Riken cell viability assay (AID 1919870); conditions: CellTiter-Glo ATP, 48 h; series mostly up to 45.8 µM; also: nearly all actives have a fitted effect of over 30% in size; also: potency is read from the fitted curve at half-maximal effect
Procedure, shortened: as §1

O=C(CS(=O)Cc1ccco1)NCC=CCOc1cc(CN2CCCCC2)ccn1 (configuration not stated)
inactive: viability [1] 134% | Potency [2] | Potency [5]
active: Potency [3] 14.8 µM | Potency [4] 16.6 µM

O=Nc1c(-c2c(O)[nH]c3cc(Br)ccc23)[nH]c2ccccc12
active: Potency [1] 20.9 µM | Potency [6] 5.9 µM | Potency [4] 5.26 µM | Potency [7] 8.33 µM | Potency [5] 5.26 µM

Nc1nc(OCc2ccccc2)c2[nH]cnc2n1
inactive: viability [1] 128% | Potency [8]
active: Potency [6] 13.2 µM | Potency [4] 7.43 µM

O=c1c(O)c(-c2ccc(O)cc2O)oc2cc(O)cc(O)c12
inactive: viability [1] 122% | Potency [2] | Potency [8]
active: Potency [6] 0.833 µM

CC(=O)O[C@H]1C(=O)[C@@]2(C)C([C@H](OC(=O)c3ccccc3)[C@]3(O)C[C@H](OC(=O)[C@H](O)[C@@H](NC(=O)c4ccccc4)c4ccccc4)C(C)=C1C3(C)C)[C@]1(OC(C)=O)CO[C@@H]1C[C@@H]2O (some centres not stated)
inactive: Potency [6] | Potency [4] | Potency [5] | Potency [8]
active: Potency [1] 0.0033 µM

NNc1nncc2ccccc12
inactive: viability [1] 116% | Potency [2] | Potency [6] | Potency [5] | Potency [9] | Potency [8]

O=C(O)c1cc(=O)c2c(OCC(O)COc3cccc4oc(C(=O)O)cc(=O)c34)cccc2o1
inactive: viability [1] 125% | Potency [3] | Potency [6] | Potency [5] | Potency [9]
active: Potency [4] 5.26 µM

O=C1NC(=O)C(c2ccccc2[N+](=O)[O-])=C1Nc1ccc(O)c(Cl)c1
active: Potency [6] 8.33 µM | Potency [9] 18.7 µM
inactive: viability [1] 110% | Potency [2] | Potency [7]

COc1c2occc2cc2ccc(=O)oc12
active: Potency [6] 5.9 µM
inactive: viability [1] 118% | Potency [3] | Potency [5] | Potency [9]

CC(C)[N+]1(C)[C@@H]2CC[C@H]1CC(OC(=O)C(CO)c1ccccc1)C2 (some centres not stated)
inactive: viability [1] 150% | Potency [2] | Potency [5]
active: Potency [4] 14.8 µM

Clc1ccc(C(Cn2ccnc2)OCc2c(Cl)cccc2Cl)c(Cl)c1 (configuration not stated)
active: Potency [1] 26.4 µM | Potency [3] 26.4 µM | Potency [6] 20.9 µM | Potency [4] 16.6 µM

Clc1ccc(C(Cn2ccnc2)OCc2ccsc2Cl)c(Cl)c1 (configuration not stated)
active: Potency [1] 13.2 µM | Potency [3] 20.9 µM | Potency [6] 23.5 µM | Potency [9] 16.6 µM

CC[C@]1(O)C[C@H]2CN(CCc3c([nH]c4ccccc34)[C@@](C(=O)OC)(c3cc4c(cc3OC)N(C=O)[C@H]3[C@@](O)(C(=O)OC)[C@H](OC(C)=O)[C@]5(CC)C=CCN6CC[C@]43[C@@H]65)C2)C1
active: Potency [1] 0.0053 µM | Potency [8] 0.0093 µM
inactive: Potency [3]

Oc1ccc(OCc2ccccc2)cc1
inactive: Potency [2] | Potency [6] | Potency [4] | Potency [5]
active: Potency [1] 7.43 µM

N[C@@H](Cc1cc(I)c(Oc2cc(I)c(O)c(I)c2)c(I)c1)C(=O)O
inactive: viability [1] 121% | Potency [3] | Potency [6] | Potency [4] | Potency [5] | Potency [9] | Potency [8]

Cc1ncc([N+](=O)[O-])n1CC(C)O (configuration not stated)
inactive: viability [1] 126%
active: Potency [6] 10.5 µM | Potency [4] 18.7 µM

Cc1cc(O)c2c(c1)C(=O)c1cc(O)cc(O)c1C2=O
inactive: Potency [6] | Potency [4]
active: Potency [1] 20.9 µM | Potency [8] 23.5 µM

COC(=O)C1=C(C)NC(C)=C(C(=O)OCCCN2CCC(c3ccccc3)(c3ccccc3)CC2)C1c1cccc([N+](=O)[O-])c1 (configuration not stated)
inactive: viability [1] 122% | Potency [6] | Potency [4] | Potency [7] | Potency [5] | Potency [9]

CN(C)c1ccc2nc3ccc(=[N+](C)C)cc-3sc2c1
active: Potency [1] 1.66 µM | Potency [3] 5.26 µM | Potency [6] 1.32 µM | Potency [4] 1.32 µM | Potency [5] 3.72 µM | Potency [9] 1.05 µM

CN1CCC(=C2c3ccccc3CCc3sccc32)CC1
inactive: viability [1] 99.6% | Potency [3] | Potency [5]
active: Potency [6] 18.7 µM

Cn1c(NCCN(CCO)CCCc2ccc([N+](=O)[O-])cc2)cc(=O)n(C)c1=O
active: Potency [3] 20.9 µM | Potency [6] 26.4 µM | Potency [4] 18.7 µM
inactive: viability [1] 107%

Cc1cc2c(s1)Nc1ccccc1N=C2N1CCN(C)CC1
inactive: viability [1] 120% | Potency [2] | Potency [3] | Potency [6] | Potency [7] | Potency [5] | Potency [9] | Potency [8]

Cc1cc(=O)oc2cc(O)ccc12
inactive: viability [1] 114% | Potency [2] | Potency [3] | Potency [6] | Potency [5]

Cc1cc2cc3c(C)cc(=O)oc3c(C)c2o1
active: Potency [1] 26.4 µM | Potency [6] 18.7 µM | Potency [4] 23.5 µM | Potency [5] 20.9 µM | Potency [9] 20.9 µM
